Screening results (PubChem BioAssay)
Sampled rows, rich in hits. Any-hit rate of the full collection: about 11%.
KDM4E inh – qHTS Assay for Inhibitors of Human Jumonji Domain Containing 2E (JMJD2E); Lysine-specific demethylase 4E (Homo sapiens), B2RXH2; JMJD2E catalytic domain, FDH-coupled NADH fluorescence (FDH is formaldehyde dehydrogenase); Potency, µM (series often up to 57.1 µM), usual class: inhibitors; 230,000 tested, 1.6% active; further: nearly all actives have a fitted effect of over 50% in size
HPGD block – qHTS Assay for Inhibitors of HPGD (15-Hydroxyprostaglandin Dehydrogenase); 15-hydroxyprostaglandin dehydrogenase [NAD(+)] (Homo sapiens), P15428; purified HPGD, NADH fluorescence kinetic, PGE2 substrate; Potency, µM, usual class: inhibitors; 150,000 tested, 4.3% active; AID 894, 2007
Target sequence (P15428 whole entry, looked up): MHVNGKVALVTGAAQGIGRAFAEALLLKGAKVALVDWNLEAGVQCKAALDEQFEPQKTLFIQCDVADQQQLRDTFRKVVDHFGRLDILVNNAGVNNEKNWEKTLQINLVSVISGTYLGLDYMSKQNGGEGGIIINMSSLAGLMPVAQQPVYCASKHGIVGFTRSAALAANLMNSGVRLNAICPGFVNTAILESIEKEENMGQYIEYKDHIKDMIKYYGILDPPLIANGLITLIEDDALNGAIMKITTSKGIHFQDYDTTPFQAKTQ
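20 nM HPGD preincubated 15 min at room temperature with compound in 50 mM Tris-HCl pH 8, 0.01% Tween 20. Started with 1 mM NAD+ and 30 uM prostaglandin E2; NADH fluorescence (360/450 nm) read 5 times over 30-s intervals, last minus first.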
PNC assembly inh – High Content Assay for Compounds that inhibit the Assembly of the Perinucleolar Compartment; 140,000 tested, 3.1% active; PC3M PTB-GFP, PNC prevalence imaging, 16 h; active compounds read low; activity change (PNC), negative = inhibition, % at 10 µM; AID 2417, 2010;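 active means readout at or below -70, meaning at least 70% loss of cells showing the perinucleolar compartment, a nuclear body marking cancer cells; inconclusive means readout between -30 and a set limit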
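Read-out is percentage of cells bearing a perinucleolar compartment, from automated 20x imaging of fixed, Hoechst-stained PC3M PTB-GFP cells. Cells were seeded 4 h, then exposed 16 h to compound (23 nl of library stock) in duplicate plates.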
ALDH1A1 inh – qHTS Assay for Inhibitors of Aldehyde Dehydrogenase 1 (ALDH1A1) | Aldehyde dehydrogenase 1A1 (Homo sapiens), P00352 | Purified ALDH1A1, NADH fluorescence, propionaldehyde substrate | Potency, µM (doses to about 75.3 µM), hits mostly inhibitors | 220,000 tested, 7.3% active
A number is an active result; [ ] = remark or other dose. Unless noted, the call rests on the fitted dose curve; in most records, active means well fitted inhibition curve with a large enough effect (not every such curve was filed as active); inconclusive means small, poorly fitted or top-dose-only effect, or another doubt; inactive means no such curve, though single readings can be large or run the other way.

Results for Cc1ccc(C(=O)CC2(O)C(=O)N(Cc3ccc4c(c3)OCO4)c3ccccc32)cc1 (centres undefined) ?
KDM4E inh: inactive; HPGD block: inactive; PNC assembly inh: inactive; ALDH1A1 inh: 1.4µM

What do the screens show for `CC1CCC(C(=O)O)([C@H](Br)C(=O)O)CC1` (some centres undefined)?
HPGD block: inactive; ALDH1A1 inh: inactive[13.5 µM]

How did CC=O do in these assays?
HPGD block: inactive; ALDH1A1 inh: inactive

Results for CN(C)c1ccc2c3c(ccc(N(C)C)c13)C(=O)OC2 ?
KDM4E inh: inactive

What do the screens show for `N#Cc1c(NC(=S)NC(=O)c2ccccc2)sc2c1CCN(CCc1ccccc1)C2`?
KDM4E inh: inconclusive; HPGD block: inactive; PNC assembly inh: inconclusive; ALDH1A1 inh: 18µM

What do the screens show for `Cc1snc(SCC(=O)c2ccc(Cl)cc2)c1C#N`?
KDM4E inh: inconclusive; HPGD block: inconclusive; PNC assembly inh: inactive; ALDH1A1 inh: 20µM

Results for O=C(Nc1ccc(-c2nnc3n2CCCCC3)cc1)c1ccco1 ?
KDM4E inh: inactive; HPGD block: 8.9µM; PNC assembly inh: inactive; ALDH1A1 inh: inconclusive

How did Cc1ccc(S(=O)(=O)/C(C#N)=C/c2c(N3CC(C)OC(C)C3)nc3ccccn3c2=O)cc1 (centres undefined) do in these assays?
KDM4E inh: inactive; HPGD block: 14µM; PNC assembly inh: inactive; ALDH1A1 inh: inactive

How did c1ccc(-n2nnnc2SCc2cccc3nsnc23)cc1 do in these assays?
KDM4E inh: inactive; HPGD block: inconclusive; PNC assembly inh: inactive; ALDH1A1 inh: 14µM

How did CN1CCN(S(=O)(=O)c2ccc(NC(=S)NC(=O)c3ccccc3)cc2)CC1 do in these assays?
KDM4E inh: inactive; HPGD block: inconclusive; PNC assembly inh: inactive; ALDH1A1 inh: 25µM

What do the screens show for `CC(C)(C)C(=O)Cn1ncc(Br)c(Br)c1=O`?
KDM4E inh: inactive; ALDH1A1 inh: 7.9µM

How did O=C(c1ccncc1)N1CCC2(CCN(Cc3ccncc3)CC2)CC1 do in these assays?
HPGD block: inactive; ALDH1A1 inh: inactive

How did O=C(CCCOc1ccccc1)NCCc1ccccc1 do in these assays?
KDM4E inh: inactive; ALDH1A1 inh: inactive

What do the screens show for `CC(=O)Nc1nonc1-c1nc2ccccc2n1Cc1nnc(C)o1`?
KDM4E inh: inconclusive; HPGD block: inconclusive; PNC assembly inh: -87; ALDH1A1 inh: inconclusive

How did CCC(CCC(C)C1CCC2C3CC=C4CC(OC(C)=O)CC[C@@]4(C)C3CC[C@@]12C)C(C)C (some centres undefined) do in these assays?
KDM4E inh: inactive; HPGD block: inactive; ALDH1A1 inh: inactive

What do the screens show for `CC(C)C(=O)Nc1nnc(CCN2CCCCC2)s1`?
KDM4E inh: inactive; HPGD block: inactive; PNC assembly inh: inactive; ALDH1A1 inh: inactive

Results for Cn1c(=O)c2[nH]c(SCc3ccccn3)nc2n(C)c1=S ?
KDM4E inh: inactive; HPGD block: inactive; ALDH1A1 inh: inactive[13.5 µM]

What do the screens show for `COc1ccc2c(c1)OC(=O)CC2c1ccccc1C` (centres undefined)?
HPGD block: inactive; ALDH1A1 inh: inactive

How did COc1cccc(CN2CCNC(=O)C2CC(=O)NCCn2cccn2)c1OC (centres undefined) do in these assays?
KDM4E inh: inconclusive; ALDH1A1 inh: inactive

What do the screens show for `O=C1CC(c2ccc(O[C@@H]3OC(CO)[C@@H](O)C(O)C3O)cc2)Oc2cc(O)ccc21` (some centres undefined)?
KDM4E inh: inactive; HPGD block: inactive; ALDH1A1 inh: inactive

What do the screens show for `CCOC(=O)c1sc(NC(=O)CCN2CCC(C)CC2)c(C(=O)OCC)c1C`?
KDM4E inh: inactive; ALDH1A1 inh: 2.51µM

How did Cc1ccc(-c2c3c([nH]c(=S)c2C#N)CCCC3)o1 do in these assays?
KDM4E inh: 28.2µM; HPGD block: 8.91µM; PNC assembly inh: inactive; ALDH1A1 inh: 7.94µM

What do the screens show for `O=[N+]([O-])c1ccc(S(=O)(=O)CC(CN2CCOCC2)N2CCOCC2)cc1` (centres undefined)?
KDM4E inh: inactive; ALDH1A1 inh: inconclusive

How did Cc1occc1C(=O)NCc1cccs1 do in these assays?
KDM4E inh: inactive; HPGD block: inconclusive; PNC assembly inh: inactive; ALDH1A1 inh: inactive

Results for O=C(NCCCO)c1ccc(CSc2nc3ccccc3[nH]2)cc1 ?
KDM4E inh: inactive; ALDH1A1 inh: inactive

How did CCCCNC(=O)C1COc2ccccc2O1 (centres undefined) do in these assays?
KDM4E inh: inactive; HPGD block: 16µM; PNC assembly inh: inactive; ALDH1A1 inh: inactive

What do the screens show for `CC1(C)CC(=O)c2sc(NC(=O)CN3C(=O)CCC3=O)nc2C1`?
KDM4E inh: inconclusive; HPGD block: inconclusive; PNC assembly inh: inactive; ALDH1A1 inh: inconclusive
